Bioassay records: PubChem BioAssay, Broad Institute
The entries come from a sample that favours hits as a whole.
IDE exosite FP = displaces the probe from the exo-site of human IDE; 17,000 compounds, 6.3% hits; P14735; AID 1259349; purified IDE, FL-6b probe fluorescence polarization; stronger effect = lower value; z-score at 20 µM;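 active means z-score of -3 or lower, meaning strong loss of probe binding signal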;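 further: His-tagged human IDE residues 42-1019 made in E. coli with 30 nM FL-6b probe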
Target sequence (P14735 42-1019 limits assumed): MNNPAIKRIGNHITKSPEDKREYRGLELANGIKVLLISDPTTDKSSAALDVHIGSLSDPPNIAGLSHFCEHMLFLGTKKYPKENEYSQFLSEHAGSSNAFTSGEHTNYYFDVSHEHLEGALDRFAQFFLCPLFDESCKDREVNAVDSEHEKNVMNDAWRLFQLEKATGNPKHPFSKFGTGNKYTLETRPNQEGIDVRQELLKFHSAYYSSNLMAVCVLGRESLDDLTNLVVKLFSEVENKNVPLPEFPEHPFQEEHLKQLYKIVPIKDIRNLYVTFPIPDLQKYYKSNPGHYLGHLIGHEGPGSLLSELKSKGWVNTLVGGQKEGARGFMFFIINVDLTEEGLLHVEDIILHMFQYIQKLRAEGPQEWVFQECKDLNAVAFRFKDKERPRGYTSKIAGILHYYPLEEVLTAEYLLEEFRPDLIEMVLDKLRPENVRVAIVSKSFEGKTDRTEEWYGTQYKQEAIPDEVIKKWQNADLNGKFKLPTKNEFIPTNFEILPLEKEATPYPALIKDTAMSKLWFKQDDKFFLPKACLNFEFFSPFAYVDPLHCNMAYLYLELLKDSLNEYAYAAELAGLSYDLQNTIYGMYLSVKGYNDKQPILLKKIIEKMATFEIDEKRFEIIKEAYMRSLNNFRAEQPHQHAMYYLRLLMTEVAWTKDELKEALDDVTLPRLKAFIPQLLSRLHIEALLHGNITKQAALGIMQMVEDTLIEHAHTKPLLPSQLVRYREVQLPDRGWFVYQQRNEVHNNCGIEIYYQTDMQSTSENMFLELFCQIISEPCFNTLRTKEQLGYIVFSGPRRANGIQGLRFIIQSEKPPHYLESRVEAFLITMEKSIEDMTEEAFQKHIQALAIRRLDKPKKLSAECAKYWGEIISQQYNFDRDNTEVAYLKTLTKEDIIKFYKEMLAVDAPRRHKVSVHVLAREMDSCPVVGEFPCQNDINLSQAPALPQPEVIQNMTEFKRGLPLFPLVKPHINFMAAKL
* marks the source's active call; other numbers are inactive results; ! = a repeat was not active.

SMILES	IDE exosite FP
CO[C@H]1CN(C)C(=O)c2cc(NC(=O)c3ccc4c(c3)OCO4)ccc2OC[C@H](C)N(CCC(F)(F)F)C[C@H]1C	1.31
COc1ccccc1NC(=O)N1CC(=O)N2[C@H](CO)[C@@H](c3ccc(-c4ccccc4)cc3)[C@H]2C1	-0.498
O=C(NCC1CC1)[C@H]1[C@H](CO)[C@H]2Cn3c(ccc(-c4ccccc4F)c3=O)[C@@H]1N2Cc1cncnc1	-0.78
O=C1CN(S(=O)(=O)Cc2ccccc2)C[C@H]2[C@H](c3ccc(C#Cc4cccc(F)c4)cc3)[C@@H](CO)N12	3.83
COCC(=O)N1CC(=O)N2[C@@H](CO)[C@@H](c3ccc(Br)cc3)[C@@H]2C1	4.05
O=S(=O)(c1ccccc1F)N1CCCCN2[C@H](CO)[C@H](c3ccc(-c4ccccc4)cc3)[C@H]2C1	1.91
O=C(C[C@H]1C[C@@H]2c3cc(NC(=O)NC4CCCC4)ccc3O[C@@H]2[C@@H](CO)O1)NCc1ccccc1F	-0.723
Cc1ccccc1-c1ccc(C2[C@@H]3CN(S(=O)(=O)c4ccccc4C)C[C@H]2N3)cc1 (some centres not stated)	-10.8*!
COc1cccc(S(=O)(=O)N2CCCCN3[C@H](CO)[C@@H](c4ccc(-c5cncnc5)cc4)[C@@H]3C2)c1	-0.616
O=C(Nc1ccc(F)cc1)N1CC(=O)N2[C@H](CO)[C@H](c3ccc(C#CC4CC4)cc3)[C@H]2C1	0.546
O=C(NC1CCCC1)N1CCCCN2[C@@H](CO)[C@H](c3ccc(-c4cncnc4)cc3)[C@@H]2C1	1.86
CN(C)CC#Cc1ccc([C@@H]2[C@@H](CO)N3C(=O)CN(C(=O)CN(C)C)C[C@H]23)cc1	-0.103
O=C(NC[C@H]1[C@H](c2ccccc2)[C@@H](CO)N1C(=O)C1CC1)NC1CCCC1	1.02
C[C@@H]1CC=CC[C@H](c2ccc3c(c2)OCO3)NC(=O)[C@H](C)N(C)C(=O)c2ccccc2O1 (mixture of isomers)	-0.332
CCCC#Cc1ccc([C@H]2[C@@H](CO)N3C(=O)CN(C(=O)NCCC)C[C@@H]23)cc1	3.61
COCCNC(=O)c1cc2c(c(-c3cccc(C4=CCCCC4)c3)n1)[C@H](CCO)N([S@@](=O)C(C)(C)C)C2	2.22
Cn1cnc(S(=O)(=O)N2CCCCN3[C@H](CO)[C@H](c4ccc(C5=CCCCC5)cc4)[C@@H]3C2)c1	-0.735
O=C(Nc1cc(F)ccc1F)N1CCCCN2[C@H](CO)[C@H](c3ccc(-c4cncnc4)cc3)[C@H]2C1	0.908
COc1ccc(-c2ccccc2[C@H]2[C@@H](C#N)N(C(=O)C3CCOCC3)[C@H]2CO)cc1	2.04
CCCNC(=O)N1C[C@@H]2N[C@H](C1)C2c1ccc(-c2ccccc2C)cc1 (some centres not stated)	-7.81*!
COc1ccccc1C#Cc1ccc([C@@H]2[C@@H](C#N)N(C(=O)C3CCCCC3)[C@@H]2CO)cc1	-8.59*
Cc1cccc(-c2ccc([C@@H]3[C@H]4CN(C(=O)Cc5ccccn5)CC(=O)N4[C@H]3CO)cc2)c1	-14.9*
O=C(Cc1cccnc1)N1CC(=O)N2[C@@H](CO)[C@H](c3ccc(-c4cccc(F)c4)cc3)[C@@H]2C1	-1.93
CN1CCCCN2[C@@H](CO)[C@@H](c3ccc(/C=C/c4ccccc4)cc3)[C@@H]2C1	-6.77*
COCC(=O)N1CCC2(CC1)CN[C@H](CO)c1c2c2ccc(OC)cc2n1C	0.383
SMILES	IDE exosite FP
O=C(c1cnccn1)N1CC(=O)N2[C@H](CO)[C@@H](c3ccc(-c4ccccc4)cc3)[C@@H]2C1	-2.96
Cc1ccccc1S(=O)(=O)N1CCCCN2[C@H](CO)[C@@H](c3ccc(-c4cccc(F)c4)cc3)[C@@H]2C1	-7.34*
CN(C)C(=O)c1ccc(-c2ccc([C@@H]3[C@@H](CO)N4CCCCN(C(=O)C5CC5)C[C@H]34)cc2)cc1	3.15
COc1cccc(C#Cc2ccc([C@@H]3[C@H](CO)N4C(=O)CN(C(=O)c5ccncc5)C[C@@H]34)cc2)c1	-5.06*
COc1cccc(S(=O)(=O)N[C@@H]2CC[C@H](CC(=O)NC3Cc4ccccc4C3)O[C@H]2CO)c1	0.914
CN(C)C(=O)c1ccc(-c2ccc(C3[C@@H]4CN(C(=O)c5ccccn5)C[C@H]3N4)cc2)cc1 (some centres not stated)	1.1
O=C(C1CCOCC1)N1CC(=O)N2[C@H](CO)[C@H](c3ccc(-c4cccnc4)cc3)[C@@H]2C1	-1.14
CCS(=O)(=O)N1CCCCN2[C@H](C1)[C@H](c1ccc(-c3ccccc3C)cc1)[C@@H]2CO	-0.649
O=S(=O)(c1ccccc1)N1CC2(C1)[C@H](c1ccccc1)[C@@H](CO)N2CC1CCOCC1	-0.652
CN1CCCCN2[C@H](C1)[C@H](c1ccc(-c3ccc(F)cc3)cc1)[C@@H]2CO	0.111
CCS(=O)(=O)N1CCCCN2[C@H](CO)[C@@H](c3ccc(C#Cc4ccccn4)cc3)[C@@H]2C1	-0.474
CN1C(=O)c2cc(NC(=O)c3cccc(Cl)c3)ccc2OC[C@@H]2O[C@@H](CC(=O)NC3CCCCC3)CC[C@H]21	-2.93
CCC(=O)N1CC(=O)N2[C@@H](CO)[C@@H](c3ccc(C#Cc4cccc(F)c4)cc3)[C@@H]2C1	-4.1*
CCCC#Cc1ccc([C@@H]2[C@H]3CN(S(=O)(=O)CC)CCCCN3[C@H]2CO)cc1	-0.0617
Cc1ccc(-c2ccc([C@@H]3[C@@H](CO)N4C(=O)CN(C(=O)Nc5cccc(F)c5)C[C@@H]34)cc2)cc1	2.75
O=C(Nc1ccccc1F)N1CCCCN2[C@@H](CO)[C@H](c3ccc(-c4cccnc4)cc3)[C@@H]2C1	-0.202
N#C[C@@H]1[C@@H](c2ccc(C#Cc3ccc(F)cc3)cc2)[C@H](CO)N1C(=O)C1CCCC1	5.4
Cc1cccc(-c2ccc([C@@H]3[C@@H](CO)N4CCCCN(S(=O)(=O)c5ccccc5C)C[C@H]34)cc2)c1	2.09
O=C(CN1CCOCC1)N1CCCCN2[C@H](CO)[C@H](c3ccc(C#Cc4ccccc4)cc3)[C@H]2C1	-8.69*
O=C(C[C@H]1C[C@H]2c3cc(NC(=O)NC4CCCC4)ccc3O[C@H]2[C@H](CO)O1)NCc1ccccc1F	-1.05
CCC(=O)N(CC)C[C@H]1[C@H](c2ccccc2)[C@@H](CO)N1C(C)=O	0.62
CC(C)C#Cc1ccc([C@H]2[C@H]3CN(C(=O)Cc4cccnc4)CC(=O)N3[C@H]2CO)cc1	3.72
N#C[C@H]1[C@@H](c2ccccc2)[C@@H](CO)N1S(=O)(=O)Cc1ccccc1	4.8
COc1ccc(-c2ccccc2[C@H]2[C@@H](CO)N(C(=O)NC(C)C)[C@H]2C#N)cc1	0.862
Cc1ccccc1-c1ccc([C@@H]2[C@@H](CO)N3C(=O)CN(C(=O)Nc4ccc(F)cc4)C[C@H]23)cc1	-1.36
SMILES	IDE exosite FP
COc1cccc(C#Cc2ccc([C@H]3[C@@H](CO)N4C(=O)CN(C(=O)C5CC5)C[C@@H]34)cc2)c1	-4.94*
C[C@H]1CCCCO[C@H](CN(C)C(=O)c2ccncc2)[C@@H](C)CN([C@@H](C)CO)C(=O)c2cc(NS(=O)(=O)c3cccs3)ccc2O1	0.0862
COc1ccc(CN2CC3(CN(C(=O)Cc4ccccc4)C3)c3c([nH]c4cc(OC)ccc34)[C@@H]2CO)cc1	-1.75
OC[C@H]1[C@@H](c2ccccc2)C2(CN(Cc3ccccc3F)C2)N1Cc1ccccc1F	-0.446
CCC(=O)N1CCCCN2[C@H](C1)[C@H](c1ccc(C#Cc3cccnc3)cc1)[C@@H]2CO	-3.45*
O=C(Nc1cccc(Cl)c1)N[C@H]1CC[C@@H](CCn2cc(Cc3ccccc3)nn2)O[C@H]1CO	0.416
O=C(Nc1ccc(F)cc1)N1CC(=O)N2[C@H](CO)[C@@H](c3ccc(C#Cc4cccnc4)cc3)[C@@H]2C1	1.34
COc1cccc(C#Cc2ccc([C@@H]3[C@@H](CO)N4C(=O)CN(C(=O)C5CC5)C[C@@H]34)cc2)c1	-1.04
